Measured values reported in the supplement of paper PMC3334620.
In all, about 33,000 sequences were measured (“E-score (-0.5 to 0.5)”: median about -0.0014, highest 2% from about 0.25 on). This excerpt belongs to a sample that is enriched for the highest values.

What follows are sequences tested against T1, Cad1 (UniProt P24813) (assay: PBM E-score (8-mer binding enrichment) (E-score (-0.5 to 0.5)); higher = stronger / more preferred TF binding). Settings: protein concentration: 100 nM; construct: GST-full length.
T1 sequence: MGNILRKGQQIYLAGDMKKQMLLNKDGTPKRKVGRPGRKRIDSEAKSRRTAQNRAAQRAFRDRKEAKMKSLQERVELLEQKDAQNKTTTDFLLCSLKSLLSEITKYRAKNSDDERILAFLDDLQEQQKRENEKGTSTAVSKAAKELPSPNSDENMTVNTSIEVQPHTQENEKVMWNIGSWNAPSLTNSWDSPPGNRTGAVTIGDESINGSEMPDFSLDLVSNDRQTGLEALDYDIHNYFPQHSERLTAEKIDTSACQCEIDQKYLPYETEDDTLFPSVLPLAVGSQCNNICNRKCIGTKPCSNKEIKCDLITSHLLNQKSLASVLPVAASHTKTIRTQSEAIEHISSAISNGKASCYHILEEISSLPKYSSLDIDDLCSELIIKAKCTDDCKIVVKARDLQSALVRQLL
Method: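 Universal 'all 10-mer' protein binding microarrays (Agilent AMADID 015681) probed with GST-tagged S. cerevisiae TFs (full-length or DBD) made by in vitro transcription/translation (PURExpress), about 100-200 nM. Bound TF was detected with fluorescent anti-GST. Each ungapped 8-mer (which stands for itself and its reverse complement) is scored by the PBM enrichment score (E-score), a modified Wilcoxon-Mann-Whitney statistic from -0.5 to +0.5, computed with the Universal PBM Analysis Suite. Scale: above 0.35 generally sequence-specific binding.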

Row | Sequence | PBM E-score
1 | AATTAGTG | 0.316
2 | CCAAATAA | 0.15
3 | ACTTACAA | 0.278
4 | ATTAATTG | 0.313
5 | CTAACTGC | -0.0676
6 | ATTTGTAA | 0.411
7 | GTTTATCA | 0.173
8 | AGCGCTTC | 0.122
9 | GCCCTCCC | -0.19
10 | ACTCGTAA | 0.292
11 | ATACTTAC | 0.0308
12 | TCCGCGGA | 0.311
13 | AAACGAAT | 0.017
14 | AGCTCCAC | -0.0867
15 | ATTCCCGG | 0.296
16 | CCCTAACC | -0.157
17 | ATCCGTAC | 0.177
18 | CAGGCTAA | -0.266
19 | ATAACGAC | 0.189
20 | ATTGGTCC | 0.0438
21 | TCATTAAA | 0.265
22 | GCTTATCA | 0.0614
23 | AACTAATA | 0.351

Row | Sequence | PBM E-score
24 | ACCCGGCG | -0.12
25 | ACCAATAC | -0.106
26 | AAGGGACG | -0.195
27 | AAGCTGAT | 0.216
28 | ATATATAA | 0.32
29 | CTGTCCGA | 0.189
30 | ACCATCAG | -0.00772
31 | ATGTAACA | 0.168
32 | AAATATAA | 0.247
33 | AGGTAAAC | 0.105
34 | TAACGATA | 0.261
35 | ACCAACGT | 0.0535
36 | ATCAATCA | 0.13
37 | CGTGATGA | 0.0624
38 | ACCGCGCG | 0.225
39 | CCGGACTC | 0.281
40 | GCTGGGCC | -0.297
41 | CACTAAAA | 0.19
42 | AGATCAGG | -0.128
43 | AACGATAT | 0.271
44 | ACATGGCC | 0.141
45 | GATTAATA | 0.354
46 | TTAGATAA | 0.105

Row | Sequence | PBM E-score
47 | AATATCGT | 0.272
48 | CTTCCTAA | 0.0434
49 | CGCACACC | 0.0191
50 | ATTACCAC | 0.161
51 | CTCAGGCA | 0.034
52 | ATTGTACA | 0.106
53 | CTGTAATA | 0.143
54 | ACGATTGC | 0.213
55 | AAACAATT | 0.114
56 | CGAACTGA | -0.17
57 | ACGGGCAA | -0.05
58 | ACCAATAG | -0.201
59 | CCGCGCGG | 0.417
60 | ACACCAAG | -0.0199
61 | ATGGACCC | -0.0809
62 | CGACCTAC | -0.126
63 | AAGCGCGG | -0.0419
64 | CCCAAGAG | -0.132
65 | GGTAGCCA | -0.0237
66 | ACTCGAGA | -0.0156
67 | ATCGATTA | 0.275
68 | AGTTCATA | 0.101
69 | ATCTCGCC | -0.0589

Row | Sequence | PBM E-score
70 | AATACTAT | -0.0768
71 | AATGTAAC | 0.0359
72 | AATAAGAT | 0.039
73 | ATAATGAA | 0.166
74 | CCCAAGAA | 0.0477
75 | CCACTATC | -0.0188
76 | TATCTTCA | -0.0564
77 | CTAATCCA | 0.131
78 | AACGCGAA | 0.298
79 | ACTAGAAT | 0.0557
80 | ATGCGACC | 0.0488
81 | GGGTCCGA | -0.21
82 | GGGCATTA | -0.152
83 | CAACTAGG | 0.079
84 | ATGACAAA | 0.414
85 | AATTCGTA | 0.0688
86 | CGATTGTC | 0.174
87 | ACAAAGTA | 0.193
88 | GTACCATA | -0.158
89 | AGACTCAG | 0.0244
90 | CGCGCAGC | 0.103
91 | ACAATAGA | -0.144
92 | TGTGAAAA | 0.103

Row | Sequence | PBM E-score
93 | ATAACAAT | 0.0624
94 | GAATTCCA | 0.117
95 | AGCTGCGC | 0.0681
96 | ATTAACAC | 0.275
97 | CACAGCCG | 0.0914
98 | ATGTAAGA | 0.227
99 | ATTAGCAG | 0.0216
100 | GCGGAAGC | 0.0712
101 | ATTAATAG | 0.275
102 | ACGGATCA | 0.215
103 | GAGTTGAC | -0.0116
104 | TTGGTAAA | 0.073
105 | CCCCGGAG | -0.2
106 | GATAACTA | 0.1
107 | ACAGACAC | 0.122
108 | CCGTCGAC | -0.0671
109 | CGTTCTGA | -0.16
110 | AATATAGT | 0.281
111 | CAGTATCA | 0.0166
